Results on 16 compounds are retold here after PubChem BioAssay (NCATS).

Values joined by “and” are separate entries in the source; they are usually repeats but may differ in a detail not shown here. Identical values can stand only once. Inconclusive results are not listed. Unmarked numbers belong to inactive results. Active and inactive are the calls of the source. The call rests on the fitted dose curve; in most records, active means well fitted activation curve with a large enough effect; inconclusive means small, poorly fitted or top-dose-only effect; inactive means no such curve, though single readings can be large or run the other way.
Potency means the concentration at half of the fitted maximal effect.

The assay deals with Cellular tumor antigen p53 (Homo sapiens) (UniProt P04637). In words: Primary qHTS for small molecule compounds that upregulate eGFP-tagged delta133p53alpha (in N-terminal) cells. (AID 2060322). Further: nearly all actives have a fitted effect of over 75% in size.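 On activation: series mostly up to about 56 µM; 0% = DMSO vehicle and 100% = reference activator.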 Conditions: NCI-H358 eGFP-delta133p53alpha fluorescence, 24 h; activation: hits give high values. In a few lines: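 NCI-H358 cells pre-induced 24 h with 10 ng/ml doxycycline to express N-terminal eGFP-delta133p53alpha, then dosed 24 h at 37C without doxycycline; fixed, Hoechst-stained, GFP intensity by laser scanning cytometry, normalized to DMSO (0%) and 57.5 uM 5-azacytidine (100%).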
Sequence of Cellular tumor antigen p53 (Homo sapiens) (P04637 whole entry, looked up): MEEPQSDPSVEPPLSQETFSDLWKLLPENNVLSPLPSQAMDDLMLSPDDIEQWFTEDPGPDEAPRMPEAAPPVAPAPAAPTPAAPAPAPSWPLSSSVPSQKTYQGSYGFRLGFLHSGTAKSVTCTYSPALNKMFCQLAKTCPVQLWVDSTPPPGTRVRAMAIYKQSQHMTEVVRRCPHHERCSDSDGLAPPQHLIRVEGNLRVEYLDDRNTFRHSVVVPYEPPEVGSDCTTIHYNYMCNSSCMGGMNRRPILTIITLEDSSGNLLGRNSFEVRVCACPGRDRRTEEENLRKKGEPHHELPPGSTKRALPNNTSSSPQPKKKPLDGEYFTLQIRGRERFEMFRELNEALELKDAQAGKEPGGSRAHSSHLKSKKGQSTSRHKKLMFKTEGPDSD
(In general: In qHTS, concentration-response curves come from the screen itself.)
`C#C[C@]1(O)CC[C@@H]2[C@@H]3CCc4cc(O)ccc4[C@H]3CC[C@@]21C`: the activation was 18.7%.

Consider `CC(C)(C)CC(C)(C)c1ccc(O)c(-n2nc3ccccc3n2)c1`, for which the activation was -0.565%.

`OCCOCCN1CCN(C(c2ccccc2)c2ccc(Cl)cc2)CC1` (stereo unspecified): the activation is 8.47%.

`Nc1ccccc1N`: the Potency is 17.8 µM (active).

Consider `c1ccc2sc(SN3CCOCC3)nc2c1`, for which the activation was 8.37%.

As for `COc1cc([C@@H]2c3cc4c(cc3[C@@H](O[C@@H]3O[C@@H]5CO[C@@H](c6cccs6)O[C@@H]5[C@H](O)[C@@H]3O)[C@H]3COC(=O)[C@H]23)OCO4)cc(OC)c1O`, the activation is -12.2%.

With `CCCCOc1ccc(C(=O)CCN2CCCCC2)cc1`, the activation was 10.9%.

`O=C(N[C@H](CO)[C@H](O)c1ccc([N+](=O)[O-])cc1)C(Cl)Cl`: the activation was 15.3% and -2.04%.

For the compound `Cc1nc(NC(=O)N2CCC[C@@H]2C(N)=O)sc1-c1ccnc(C(C)(C)C(F)(F)F)c1`, the activation is -9.38%.

Consider `Nc1ccc(C(=O)OCC(O)CO)cc1` (stereo unspecified), for which the activation is 6.21%.

As for `CC(C)C(=O)SCCCCCCC(=O)Nc1nc(-c2ccccc2)cs1`, the activation is 49.2%.

For `CC(=O)Oc1cccc(O)c1`, the activation is 18.6%.

Regarding `Cc1cccc(C)c1NC(=O)CN1CCCC1`, the activation is 10%.

Take `C[N+]12CCC(CC1)C(OC(=O)C(O)(c1ccccc1)c1ccccc1)C2` (stereo unspecified): the activation was -8.47%.

On to `CCOc1cc(NC(C)=O)ccc1C(=O)OC`, for which the activation was -3.95%.

For the compound `O=C(O)c1cc(=O)c2ccccc2o1`, the activation is 2.51%.
